Among the data in PubChem BioAssay are z-score and composite z-score values, retold here.

A short description of experiment [1]: HepG2 liver cancer cell viability effects, profiling panel, resazurin fluorescence, 24 h, PK04 Diversity Set (AID 1172). Also: test concentration not given here. Conditions: higher = more signal.
Experiment [2] can be described thus: basal S. cerevisiae growth modulation, no modifier, primary screen, OD600, strain BY4716, 24 h, basal condition (AID 1173). Conditions: OD600, 24 h, higher = more signal, called active from +8 up or from −8 down.
Experiment [3] can be described thus: MM1S myeloma cell viability, profiling panel, resazurin fluorescence, basal, 24 h, PK04 Diversity Set (AID 1174).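 Also: MM1S multiple myeloma cell line; test concentration not given here.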 The note with it: higher = more signal, called active from +8 up or from −8 down.
The target of experiment [4] is Dihydroorotate dehydrogenase (quinone), mitochondrial (Plasmodium falciparum (isolate 3D7)) (UniProt Q08210). In words: PfDHODH enzyme inhibitors, primary screen, biochemical, C-terminal His tag, absorbance 600 nm (AID 1175).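 Also: recombinant parasite enzyme with a five histidine tag at its C terminus; test concentration not given here.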 The note with it: DCIP absorbance 600 nm, higher = more signal, called active from +8 up or from −8 down.
A short description of experiment [5]: P. aeruginosa biofilm formation inhibitors, primary screen, strain PAO1, LB-PBS medium, absorbance 600 nm (AID 1176). Also: test concentration not given here. Conditions: P. aeruginosa PAO1 growth/biofilm, A600, 12 h; higher = more signal.
A short description of experiment [6]: S. cerevisiae RM11-1a growth modifiers, primary screen, strain RM11-1a, OD600, basal, 24 h (AID 1177).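 Also: cultures grown under basal conditions with no added stressor; test concentration not given here.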 Conditions: OD600, 24 h, higher = more signal, called active from +8 up or from −8 down.
Experiment [7] in a line: E. coli acrAB mutant growth effects, primary screen, E. coli filamentation inducers, strain DRC39, OD650, 24 h (AID 1178).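 Also: growth measured as culture turbidity by optical density at 650 nm; test concentration not given here.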 The note with it: higher = more signal, called active from +8 up or from −8 down.
Experiment [8] can be described thus: E. coli acrAB mutant growth effects, primary screen, E. coli filamentation inducers, strain DRC39, OD650, 48 h (AID 1179).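 Also: screen aims at cell division blockers that make cells filament.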 The note with it: E. coli DRC39 delta-acrAB growth, higher = more signal, called active from +8 up or from −8 down.
Experiment [9] can be described thus: RPMI8226 myeloma cell viability, profiling panel, resazurin fluorescence, basal, 24 h, PK04 Diversity Set (AID 1180).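 Also: RPMI8826 multiple myeloma cell line at 5000 cells per well; test concentration not given here.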 The note with it: higher = more signal. Background: Resazurin is reduced to fluorescent resorufin, in cell work by metabolically active cells.
Experiment [10] concerns the target E3 ubiquitin-protein ligase XIAP (Homo sapiens) (UniProt P98170). In words: XIAP binders, primary screen, biophysical, small-molecule microarray, fluorescence 635 nm (AID 1181).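 Also: score merges 667 nm emission and signal to noise over triplicate slides.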 Conditions: small-molecule microarray binding, higher = more signal.

Calls of active or inactive are those of the source. Unless noted, no rule for the calls is given here.

Sequence of Dihydroorotate dehydrogenase (quinone), mitochondrial (Plasmodium falciparum (isolate 3D7)) (Q08210 whole entry, looked up): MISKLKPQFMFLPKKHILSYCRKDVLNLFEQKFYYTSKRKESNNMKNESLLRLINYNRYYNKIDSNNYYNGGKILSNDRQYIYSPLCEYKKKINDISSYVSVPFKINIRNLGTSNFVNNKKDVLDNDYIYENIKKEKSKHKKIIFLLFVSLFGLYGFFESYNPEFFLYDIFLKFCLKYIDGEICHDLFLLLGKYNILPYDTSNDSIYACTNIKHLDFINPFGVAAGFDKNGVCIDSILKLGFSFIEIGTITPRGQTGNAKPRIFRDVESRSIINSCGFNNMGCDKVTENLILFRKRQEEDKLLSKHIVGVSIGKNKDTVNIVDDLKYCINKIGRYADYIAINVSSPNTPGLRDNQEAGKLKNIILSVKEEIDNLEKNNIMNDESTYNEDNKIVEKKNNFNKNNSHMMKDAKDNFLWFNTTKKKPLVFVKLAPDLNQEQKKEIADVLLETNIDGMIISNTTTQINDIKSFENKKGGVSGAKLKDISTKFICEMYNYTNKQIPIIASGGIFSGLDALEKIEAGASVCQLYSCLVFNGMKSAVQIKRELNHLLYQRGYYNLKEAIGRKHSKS
Sequence of E3 ubiquitin-protein ligase XIAP (Homo sapiens) (P98170 whole entry, looked up): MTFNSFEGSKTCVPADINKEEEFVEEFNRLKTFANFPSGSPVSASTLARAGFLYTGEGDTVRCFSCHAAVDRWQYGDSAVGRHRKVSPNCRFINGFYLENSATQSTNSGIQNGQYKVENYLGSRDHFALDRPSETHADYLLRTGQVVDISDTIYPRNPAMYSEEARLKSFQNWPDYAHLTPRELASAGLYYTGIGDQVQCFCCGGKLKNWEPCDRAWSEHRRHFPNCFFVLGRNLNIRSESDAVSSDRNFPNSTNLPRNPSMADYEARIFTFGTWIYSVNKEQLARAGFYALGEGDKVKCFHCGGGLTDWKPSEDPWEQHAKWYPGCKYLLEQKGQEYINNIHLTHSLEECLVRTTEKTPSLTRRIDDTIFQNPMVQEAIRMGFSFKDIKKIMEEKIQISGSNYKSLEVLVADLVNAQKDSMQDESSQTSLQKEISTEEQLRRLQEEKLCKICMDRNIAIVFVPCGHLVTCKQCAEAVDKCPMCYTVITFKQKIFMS

On to `Cc1ccccc1C(O)C1C=CC2C(=O)N(C)C(=O)C2N1N1CCCCC1` (stereo not given), for which the z-score is -0.424 in [1]; 0.492 (inactive) in experiment [2]; -1.24 (inactive) in [3]; 0.723 (inactive) in experiment [5]; -0.252 (inactive) in experiment [6]; -0.751 (inactive) in [7]. For the same compound, the z-score is -0.495 (inactive) in experiment [8] and -1.64 in [9]. The figures for the composite z-score in [4] and in [10] were -0.318 (inactive) and 0.124, respectively.

In the case of `CCCCCCc1nc(CCCc2cc3c(c(CCCCCC)n2)[Si](C(C)C)(C(C)C)OC3)cc2c1[Si](C(C)C)(C(C)C)OC2`, the z-score in experiment [1] was -0.0097; in experiment [2], -0.528 (inactive); in experiment [3], 0.129 (inactive); in experiment [5] it was 0.374 (inactive); in experiment [6] it was 0.539 (inactive); in experiment [7], -0.214 (inactive). For the same compound, the z-score in experiment [8] was -0.728 (inactive); in experiment [9] it was -0.655. The figures for the composite z-score in [4] and in experiment [10] were -2.32 (inactive) and -0.0829, respectively.

As for `O=C1O[C@@H](c2ccccc2)[C@@H](c2ccccc2)N2[C@@H](c3ccc(O)cc3)[C@]3(C(=O)Nc4ccc(C#CC5(O)CCCCCC5)cc43)[C@@H](C(=O)N3CCCCCCC3)[C@H]12`, the z-score in [1] is 0.366; in experiment [2], -0.479 (inactive); in experiment [3], -0.895 (inactive); in experiment [5], 1.89 (inactive); in experiment [6], 0.141 (inactive); in [7] it was -0.284 (inactive). Moreover, the z-score in experiment [8] was 0.38 (inactive); in [9], -0.884. Also, the results for the composite z-score in [4] and in experiment [10] were 0.916 (inactive) and 0.479, respectively.

Take `O=C1OCCC=C[C@H]2OC34C=CCN(Cc5ccccc5)C(=O)[C@H]3N(CCCCCO)C(=O)[C@@H]4C12` (stereo not given in full): the z-score in experiment [1] is 1.12; in experiment [2], -0.266 (inactive); in experiment [3], 1.61 (inactive); in experiment [5], 0.357 (inactive); in experiment [6], 0.484 (inactive); in experiment [7] it was 1.24 (inactive). Moreover, the results for the z-score in experiment [8] and in experiment [9] were 0.927 (inactive) and 1.4, respectively. Also, the composite z-score is -1.12 (inactive) in experiment [4] and 0.13 in [10].

With `COC(=O)[C@@]1(Cc2ccccc2)[C@H]2c3cc(C(=O)N4CCCC4)n(C)c3C[C@H]2CN1C(=O)c1ccccc1`, the z-score in experiment [1] was -0.533; in [2] it was 0.211 (inactive); in [3], -1.48 (inactive); in [5], 0.976 (inactive); in experiment [6] it was 0.513 (inactive); in experiment [7], -0.396 (inactive). Besides, the z-score in experiment [8] is -0.0676 (inactive); in experiment [9] it was -0.705. The composite z-score in [4] is 0.381 (inactive); in experiment [10] it was 0.391.

For `Cc1cc(C)c(C(O)C2C=CC3C(=O)N(C)C(=O)C3N2Nc2ccccc2)c(C)c1` (stereo not given), the z-score is -1.03 in experiment [1]; -0.0657 (inactive) in experiment [2]; -1.1 (inactive) in [3]; 0.944 (inactive) in [5]; -0.362 (inactive) in experiment [6]; -0.709 (inactive) in experiment [7]. The figures for the z-score in experiment [8] and in experiment [9] were -0.456 (inactive) and -1.46, respectively. Also, the composite z-score is 0.0016 (inactive) in [4] and 0.372 in experiment [10].

In the case of `COCC1=C2[C@@H](CCc3ccccc3)OB(O)C[C@@H]2[C@@H]2C(=O)N(Cc3ccccc3)C(=O)[C@@H]2C1`, the z-score in experiment [1] is 0.0373; in [2] it was -1.69 (inactive); in [3] it was -0.278 (inactive); in experiment [5], -0.177 (inactive); in [6] it was -1.06 (inactive); in experiment [7], -0.0682 (inactive). In addition, the values for the z-score in experiment [8] and in [9] were -0.0309 (inactive) and -0.039, respectively. For the same compound, the composite z-score in [4] was -0.345 (inactive); in experiment [10], -0.231.

Consider `CC(C)OC(=O)CC(=O)CC(O)c1ccc(C#N)cc1` (stereo not given), for which the z-score is 0.602 in [1]; -0.0106 (inactive) in experiment [2]; 0.8 (inactive) in experiment [3]; -0.088 (inactive) in [5]; -0.608 (inactive) in [6]; -0.0611 (inactive) in [7]. In addition, the z-score is 1.44 (inactive) in experiment [8] and 1.43 in [9]. For the same compound, the composite z-score in [4] was -1.12 (inactive); in experiment [10], -0.194.

As for `Cc1ccc(S[C@]2(C(=O)O)CC(=O)N(C3Cc4ccccc4C3)[C@@H]2c2ccc(CO)cc2I)cc1`, the z-score is 0.186 in [1]; -1.99 (inactive) in experiment [2]; -1.95 (inactive) in experiment [3]; -0.109 (inactive) in experiment [5]; -0.219 (inactive) in experiment [6]; 0.602 (inactive) in experiment [7]. For the same compound, the z-score in [8] is 0.447 (inactive); in experiment [9] it was -1.78. Further, the composite z-score in experiment [4] is 0.0058 (inactive); in experiment [10] it was -0.0726.

On to `C=C(CCCC)C(=O)CC[C@H](OC(=O)c1cccnc1)c1cccc(OCCO)c1`, for which the z-score in [1] was -0.53; in [2] it was 0.704 (inactive); in [3], -1.29 (inactive); in [5], -0.21 (inactive); in experiment [6], 1.7 (inactive); in [7], 0.477 (inactive). For the same compound, the results for the z-score in experiment [8] and in experiment [9] were 0.262 (inactive) and -2.01, respectively. Also, the composite z-score is -0.455 (inactive) in experiment [4] and -0.0582 in [10].

With `C=C(CCCC)/C(=C/C[C@H](OC(C)=O)c1ccc(CO)o1)c1cnc2ccccc2c1`, the z-score in experiment [1] was -0.0826; in [2], -0.143 (inactive); in experiment [3], -0.735 (inactive); in experiment [5], 1.58 (inactive); in experiment [6] it was 1.66 (inactive); in experiment [7] it was 0.18 (inactive). In addition, the figures for the z-score in experiment [8] and in experiment [9] were 0.284 (inactive) and 0.137, respectively. Besides, the composite z-score in experiment [4] is -6.03 (inactive); in experiment [10] it was 0.0426.

Regarding `O=C(CS)NCCCCCCNC(=O)[C@H]1C[C@H]2C(=O)N3CCC[C@H]3C(=O)N2[C@H]1c1cccc(OCCO)c1`, the z-score in experiment [1] is -0.162; in [2] it was 0.232 (inactive); in experiment [3] it was -0.837 (inactive); in experiment [5], 0.0499 (inactive); in experiment [6] it was -0.656 (inactive); in experiment [7] it was -0.34 (inactive). The z-score in [8] is -0.596 (inactive); in [9], -0.953. Besides, the composite z-score in experiment [4] was -0.15 (inactive); in experiment [10], 0.104.

Consider `C=CCOC(=O)[C@H]1[C@@H]2C(=O)O[C@@H](c3ccccc3)[C@@H](c3ccccc3)N2[C@@H](c2ccc(OCCOC(=O)[C@@H]3C[C@@H]4C(=O)NCC(=O)N4[C@@H]3c3ccc(O)cc3)cc2)[C@]12C(=O)Nc1ccccc12`, for which the z-score in [1] is 0.558; in experiment [2], -0.0301 (inactive); in experiment [3] it was 1.56 (inactive); in experiment [5], 2.05 (inactive); in experiment [6], -1.38 (inactive); in experiment [7], 0.971 (inactive). Also, the results for the z-score in experiment [8] and in experiment [9] were 1.61 (inactive) and 0.765, respectively. In addition, the composite z-score in [4] is -0.803 (inactive); in experiment [10], -0.121.
